Test results from PubChem BioAssay (NCI).
About 83,000 compounds went through this panel and 20% of them were active in at least one assay; those are over-represented in the sample as a whole.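 Compound tested at a single concentration for 48 hours in 96-well plates; a percent growth value below 10 was scored as active.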 The source made the active and inactive calls.

Assays:
Experiment in all cases: NCI-60 one-dose screen, 48 h (100 = growth as untreated, 0 = no growth, -100 = all killed)
Conditions in all cases: 10 µM unless noted
[1] = test system: NCI-H23 lung
[2] = test system: NCI-H226 lung
[3] = test system: NCI-H322M lung
[4] = test system: HOP-62 NSCLC
[5] = test system: NCI-H460 lung
[6] = test system: HOP-92 NSCLC
[7] = test system: NCI-H522 lung
[8] = test system: A549/ATCC NSCLC
[9] = test system: 786-0 renal
[10] = test system: COLO 205 colon
[11] = test system: DU-145 prostate
[12] = test system: K-562 leukemia
[13] = test system: MALME-3M melanoma
[14] = test system: RXF 393 renal
[15] = test system: SF-268 CNS
[16] = test system: SF-295 CNS
[17] = test system: SF-539 CNS
[18] = test system: UACC-257 melanoma
[19] = test system: M14 melanoma

Measured: growth

O=C(N/N=C/c1ccc(-c2ccc(O)cc2)o1)c1[nH]c2ccc(Br)cc2c1-c1ccccc1
active: [1] 5.82% | [4] -11.3% | [5] -11.3% | [6] -40.7% | [7] -45.9% | [9] -16.7% | [10] -54.5% | [11] 0.567% | [12] 1.64% | [13] -26.8% | [14] -10% | [16] -68.7% | [17] -59.2%
inactive: [2] 10.6% | [3] 17.4% | [8] 11.2% | [15] 12.7% | [18] 27.4% | [19] 18.1%

CNC(=O)c1cccc(NC(=O)c2ccc3c(c2)nnn3/C(C#N)=C/c2ccccn2)c1
active: [1] -39.3% | [2] -97.4% | [6] -29.5% | [7] -90% | [9] -95.9% | [10] -86.6% | [12] 0.0446% | [13] -97% | [14] -97.9% | [17] -72.8% | [18] -67.2% | [19] -73.6%
inactive: [3] 91.8% | [4] 82.7% | [5] 51.5% | [8] 83.2% | [11] 21.7% | [15] 24.4% | [16] 84.3%

C=C1CC[C@@H]2[C@]3(C)COC(c4cn(-c5ccccc5)nc4-c4ccccc4)O[C@@H]3CC[C@@]2(C)[C@@H]1C/C=C1/C(=O)OC[C@H]1O (some centres undefined)
active: [1] -84.7% | [2] -90.4% | [4] -68.1% | [5] -75.9% | [6] -88.1% | [7] -88.1% | [8] -22.2% | [9] -61.3% | [10] -90.9% | [11] 8.33% | [12] -29.9% | [13] -90.2% | [14] -90.8% | [15] 8.39% | [16] -97.5% | [17] -98.6% | [18] -77.2% | [19] -80.4%
inactive: [3] 29.1%

CC1=C(C(=O)OCc2ccccc2)C(c2ccc(-n3cncn3)cc2)n2c(nc3ccccc32)N1 (centres undefined)
inactive: [1] 86% | [2] 77.6% | [3] 83.5% | [4] 64.6% | [5] 28.1% | [6] 73.9% | [7] 19.3% | [8] 60.1% | [9] 69.2% | [10] 37.9% | [11] 67.7% | [12] 14.3% | [13] 50.9% | [14] 52.2% | [15] 71.5% | [16] 19.9% | [17] 38.3% | [18] 51.5% | [19] 50.5%

CC(=O)Nc1cccc(Nc2nccc(N[C@@H](C)c3ccccc3)n2)c1
active: [4] 8.72% | [5] 5.42% | [7] -43.4% | [10] -3.46% | [12] 7.64% | [16] -8.12% | [17] 9.09%
inactive: [1] 18.2% | [2] 34.7% | [3] 40.6% | [6] 45% | [8] 16.4% | [9] 26.6% | [11] 24.8% | [13] 28.7% | [14] 21.2% | [15] 27.6% | [18] 40.5% | [19] 22.6%

Cc1c(C(=O)NNC(=O)Nc2ccc(Cl)cc2)nnn1-c1ccc(Br)cc1
inactive: [1] 102% | [2] 103% | [3] 90.3% | [4] 97.1% | [5] 107% | [6] 92.8% | [7] 96.4% | [8] 96.9% | [9] 96.7% | [10] 107% | [11] 99.5% | [12] 92.2% | [13] 90.7% | [14] 90.5% | [15] 103% | [16] 98.8% | [17] 102% | [18] 99% | [19] 101%

Cc1ccc2c(N)c(C(=O)Nc3ccc(OC(F)(F)F)cc3)sc2n1
inactive: [1] 47.6% | [2] 47% | [3] 82.5% | [4] 68.4% | [5] 77.8% | [6] 59.1% | [7] 66.7% | [8] 75.7% | [9] 97.5% | [10] 92.4% | [11] 82.1% | [13] 75.3% | [14] 86.3% | [15] 98.9% | [16] 42.9% | [17] 36.5% | [18] 70% | [19] 82.9%
active: [12] 9.66%

O=C(O)c1cccc(-c2ccc(/C=N/NC(=O)c3[nH]c4ccc(Br)cc4c3-c3ccccc3)s2)c1
active: [7] 0.263% | [14] -2.3%
inactive: [1] 26.4% | [2] 57.6% | [3] 58.8% | [4] 53.2% | [5] 42.9% | [6] 60.3% | [8] 68.9% | [9] 50.9% | [10] 101% | [11] 55.6% | [12] 19.8% | [13] 57.9% | [15] 39% | [16] 15.6% | [17] 16.1% | [18] 85.5% | [19] 47.9%

COc1cc(/C=C/C(=O)c2nnn(-c3ccc(Cl)cc3)c2C)cc(OC)c1OC
inactive: [1] 26.9% | [2] 40% | [3] 63.1% | [4] 37.2% | [5] 14.2% | [6] 38.7% | [7] 28% | [8] 34.9% | [9] 65.8% | [10] 41.5% | [11] 17.3% | [13] 49% | [14] 49.7% | [15] 38.8% | [16] 51.8% | [17] 52% | [18] 35.3% | [19] 30.4%
active: [12] 3.43%

Cc1c(C(=O)NNC(=O)c2ccc(Cl)cc2)nnn1-c1ccc(Cl)cc1
inactive: [1] 106% | [2] 95.3% | [3] 89.7% | [4] 97.3% | [5] 104% | [6] 79.1% | [7] 96.9% | [8] 95.2% | [9] 94.2% | [10] 97.2% | [11] 108% | [12] 86.3% | [13] 86.9% | [14] 92.7% | [15] 105% | [16] 82.7% | [17] 99.6% | [18] 94.1% | [19] 93.6%

N#Cc1c(-c2cccc(Cl)c2Cl)cc(-c2ccc3ccccc3c2)[nH]c1=O
inactive: [1] 56.9% | [2] 19.6% | [3] 53.2% | [4] 34.4% | [5] 13.4% | [7] 78.7% | [8] 25.1% | [10] 116% | [11] 75.8% | [12] 91.2% | [13] 66% | [14] 60.9% | [15] 71.8% | [16] 31.8% | [17] 79.7% | [18] 94.2% | [19] 32.5%
active: [6] -16.6% | [9] -65.1%

COc1cc(-c2ccc(/C=N/NC(=O)c3[nH]c4ccc(Br)cc4c3-c3ccccc3)s2)cc(OC)c1OC
inactive: [1] 68.2% | [2] 54.4% | [3] 90.2% | [4] 74.2% | [5] 75.7% | [6] 69.7% | [7] 83.2% | [8] 77.1% | [9] 58.3% | [10] 108% | [11] 86.4% | [12] 89.6% | [13] 86.7% | [14] 82.4% | [15] 67.8% | [16] 49.6% | [18] 100% | [19] 82.5%
active: [17] 6.55%

CCOC(=O)C1=C(N)N(c2ccccc2)C2=C(C(=O)CC(C)(C)C2)C1c1cccc(Cl)c1Cl (centres undefined)
active: [6] -0.828%
inactive: [1] 69.7% | [2] 40.3% | [3] 77.8% | [4] 40.8% | [5] 61% | [7] 74.9% | [8] 60.6% | [9] 67.7% | [10] 80.6% | [11] 81% | [12] 59.5% | [13] 77.6% | [14] 53.4% | [15] 66% | [16] 53.5% | [17] 32.6% | [18] 85.4% | [19] 81%

N#Cc1ccc(/C=N/NC(=O)c2[nH]c3ccc(Br)cc3c2-c2ccccc2)o1
active: [1] 3.75% | [5] 1.47% | [6] -2.77% | [7] -36.4% | [9] -1.06% | [10] -25.2% | [11] 8.4% | [12] 2.28% | [14] -2.8% | [17] -16.8%
inactive: [2] 22.9% | [3] 41.3% | [4] 16.6% | [8] 12.7% | [13] 22% | [15] 17.7% | [16] 16% | [18] 13.6% | [19] 12.1%

O=C(/C=C/c1cccc(OCc2ccc(F)cc2)c1)c1nc2ccccc2[nH]1
inactive: [1] 73% | [2] 42.2% | [3] 114% | [4] 71.1% | [5] 76.8% | [6] 27.5% | [7] 63.5% | [8] 49.5% | [10] 13.8% | [11] 70.3% | [13] 95.8% | [14] 57.7% | [15] 95.1% | [16] 74.2% | [17] 44.7% | [18] 76.1% | [19] 13.8%
active: [9] -46.1% | [12] -14.6%

N#Cc1cnn(C(=O)c2ccccc2Br)c1NC(=O)c1ccc(Br)cc1Cl
inactive: [1] 104% | [2] 99.2% | [3] 100% | [4] 97.9% | [5] 105% | [6] 111% | [7] 102% | [8] 93.9% | [9] 95.8% | [10] 102% | [11] 108% | [12] 105% | [13] 95.8% | [14] 100% | [15] 116% | [16] 94.9% | [17] 96.9% | [18] 98.5% | [19] 101%
